# ER stress death = ER stress cell death inhibition | CSM14.1 thapsigargin ER stress survival, ATP luminescence | relative survival (cellular ATP), % at 15 µg/mL (by protocol) | 48,000 tested, 0.33% active;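 active = survival measured by cellular ATP above 50% at 15 µg/ml in the first screen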;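 note: cell death triggered by about 15 µM thapsigargin; ATP read 24 h after thapsigargin was added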
# Hits are given with their value; – = inactive. Many of the other results were omitted from the sample, so hits are more common in it than they were.
SMILES,ER stress death
O=C(Nc1cccc2ccccc12)C1C2CCC3C(CCC21)C3(Cl)Cl (stereo unspecified),–
COc1cccc(-n2c(/C=C/c3c(C)[nH]c4ccccc34)nc3ccccc3c2=O)c1,–
COc1cccc(N(CC(=O)N2CCCC2)S(=O)(=O)c2ccccc2)c1,–
COc1ccc(C2Nc3ccccc3NC3=C2C(=O)CC(C)(C)C3)cc1OCc1ccccc1 (stereo unspecified),–
Cc1ccc(C(=O)Nc2sc3c(c2C#N)CCC(C)C3)cc1C (stereo unspecified),–
COc1cc(/C=C2/SC(=S)N(C)C2=O)ccc1OCc1cccc2ccccc12,–
COc1ccc(C2CC(=O)C3=C(C2)Nc2ccccc2NC3c2ccc(Cl)c(Cl)c2)cc1OC (stereo unspecified),–
COc1ccc(C2CC(=O)C3=C(C2)Nc2ccccc2NC3c2ccc(F)cc2)cc1OC (stereo unspecified),–
COc1ccc(CN2CCN(C(=O)c3cccc(F)c3)CC2)cc1OCc1ccccc1,–
COc1ccc(C2CC(=O)C3=C(C2)Nc2ccccc2NC3c2ccc([N+](=O)[O-])cc2)cc1OC (stereo unspecified),–
CCOC(=O)c1cnn(-c2ncnc3sc(CC)cc23)c1N,–
COc1ccccc1/C=N\N1CCN(c2ccccc2)CC1,–
COc1ccc(C2CC(=O)C3=C(C2)Nc2ccccc2NC3c2ccccc2Br)cc1OC (stereo unspecified),–
O=C(c1cccc(C(=O)N2CCN(c3cccc(Cl)c3)CC2)c1)N1CCN(c2cccc(Cl)c2)CC1,99
CCN1C(=O)/C(=C/c2cccs2)SC1=S,–
CCCOc1ccc(C2Nc3ccccc3NC3=C2C(=O)CC(c2ccc(OC)c(OC)c2)C3)cc1 (stereo unspecified),103
CCc1ccc(C2Nc3ccccc3NC3=C2C(=O)CC(c2ccc(OC)c(OC)c2)C3)cc1 (stereo unspecified),89
CN1C(=O)/C(=C\c2ccccc2Sc2ccc(Cl)cc2)SC1=S,–
CCc1cc2c(N3CCN(Cc4ccc(Cl)cc4Cl)CC3)ncnc2s1,98
COc1ccc(C2CC(=O)C3=C(C2)Nc2ccccc2NC3c2ccc(SC)cc2)cc1OC (stereo unspecified),112
COc1ccc(C2CC(=O)C3=C(C2)Nc2ccccc2NC3c2ccncc2)cc1OC (stereo unspecified),–
COc1ccc(/C=C(\C(C)=O)[N+](=O)[O-])cc1,–
COc1ccc(C2CC(=O)C3=C(C2)Nc2ccccc2NC3c2cc(OC)ccc2OC)cc1 (stereo unspecified),–
COc1nccc(Nc2ccccc2)c1C#N,–
O=C(Nc1ccc(N2CCOCC2)cc1)c1cccc(Cl)c1Cl,–
COc1ccc(N2C(=O)CC(N3CCN(C(c4ccccc4)c4ccc(Cl)cc4)CC3)C2=O)cc1 (stereo unspecified),110
COc1ccc(C2=CC(=O)CC(c3ccccc3)C2)cc1 (stereo unspecified),–
CCCOc1ccc(/C=N/N(C)c2cc(C)nc(-c3ccccc3O)n2)c(O)c1,–
CCOc1cc(/C=C2/SC(=S)N(C)C2=O)ccc1OCCOc1ccccc1C,–
CN(C)CC1C(=O)N(c2ccccc2)N(c2ccccc2)C1=O,–

# High-throughput results: PubChem BioAssay, Sanford-Burnham Center for Chemical Genomics
